Whole data set: some 68,000 sequences, median “fluorescence intensity (a.u.)” near 9,100, cut for the highest 2% near 16,000. The full list was thinned out, with the highest values kept by preference.
Each sequence was assayed against OsWRKY34 (Oryza sativa, UniProt Q0JBA9 1-250) (assay: protein-binding microarray (RPBM); PBS, 2% BSA, 51.3 ng/ul salmon testes DNA, 50 uM zinc acetate, 200 nM TF, 25 C, 1 h; high values mean tight binding). Settings: protein: recombinant; tags: N-terminal polyhistidine and DsRed monomer fusion (pET32a); label: CyDye5-dUTP incorporated in the synthesized complementary strand; 3' TTTTT single-stranded linker to array surface; dsDNA, one strand shown.
Chain of OsWRKY34 (Q0JBA9 entry or part of it): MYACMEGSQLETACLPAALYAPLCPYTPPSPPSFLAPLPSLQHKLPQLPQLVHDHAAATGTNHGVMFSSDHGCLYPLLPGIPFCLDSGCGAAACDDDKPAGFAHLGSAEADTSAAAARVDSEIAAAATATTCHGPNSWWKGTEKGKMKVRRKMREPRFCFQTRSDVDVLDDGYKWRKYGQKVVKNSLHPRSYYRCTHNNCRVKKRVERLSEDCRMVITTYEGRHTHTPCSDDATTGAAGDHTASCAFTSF
In short: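 Ni–NTA purification followed expression in E. coli BL21-CodonPlus of transcription factors fused N-terminally to a polyhistidine tag and DsRed. At 200 nM in PBS with 2% BSA, salmon testes DNA and 50 µM zinc acetate, the protein was incubated for 1 h at 25 °C with a custom Agilent array that had been primer-extended with Cy5-dUTP and blocked with 2% BSA. After washing, the array was read on an Axon 4000B scanner. The binding signal is per-feature fluorescence intensity in arbitrary units.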
“GCTTCGGCTCGGGGTGGGTTGGGTTGGGTTGGGTTCGATGCGGAGTCACCTAGTGCAG” was tested, and the binding signal was 32400 fluorescence intensity (a.u.). In the case of “ATTATATGCTAATTACTTTCTCGTTTTACGTACACCAACTCGGAGTCACCTAGTGCAG”, the binding signal is reported as 8420 fluorescence intensity (a.u.). With “TGTGGAGTTTGAGGATTGCACAATAATCTCAGGGGCGGGCCGGAGTCACCTAGTGCAG” the binding signal was 8590 fluorescence intensity (a.u.). In the case of “GTGGGGATGGAGGCGTCGTCGGGGTCGTCGTAGAGGTGGGCGGAGTCACCTAGTGCAG”, the binding signal is reported as 9240 fluorescence intensity (a.u.). For “GAGCGGGGAGGCGGCGGATCTAGGGTTTGGTTGGGTTTTTCGGAGTCACCTAGTGCAG”, the binding signal was 15300 fluorescence intensity (a.u.). For “ATTTTGTGTTTTTGTGGTGGTAATATTGTTTTTGAGTTCTCGGAGTCACCTAGTGCAG”, the binding signal was 9700 fluorescence intensity (a.u.). “TTACCAAACTGAAAATAAAAATGTGTGTTTTTTTTAATATCGGAGTCACCTAGTGCAG” was tested, and the binding signal was 9410 fluorescence intensity (a.u.). With “TCGTGGGAAGGGCAAAGAAAAGACGGGGTGGTGGGCATCGCGGAGTCACCTAGTGCAG” the binding signal was 8420 fluorescence intensity (a.u.). For “ATCCCAAAATAATGTGTTCGGGTGGGCGGGCGGGAAATATCGGAGTCACCTAGTGCAG”, the binding signal was 23000 fluorescence intensity (a.u.). “GCGGGTGTGGCATTGTGGGTAATCTCGGCCGTTCAAATATCGGAGTCACCTAGTGCAG” was tested, and the binding signal was 17300 fluorescence intensity (a.u.). With “GTGTTCTCATTGTATTGGGTATTCAAATGTTTTGTAATATCGGAGTCACCTAGTGCAG” the binding signal was 9730 fluorescence intensity (a.u.). “TCCCACTCAGCTGTCCGTCCGCCAATCACTGTACTTCTATCGGAGTCACCTAGTGCAG” was tested, and the binding signal was 22000 fluorescence intensity (a.u.). “CCCTCGTCTTCTTCTCCACGCGACGCCGGTCAAAGTTTGACGGAGTCACCTAGTGCAG” was tested, and the binding signal was 10700 fluorescence intensity (a.u.). In the case of “GCAATCCGTGTAATTAATTATTTTTTCGTTTATACTCTCTCGGAGTCACCTAGTGCAG”, the binding signal is reported as 10200 fluorescence intensity (a.u.). In the case of “CGTTGACTTTTTTTCAACGTTTAATAATTTATCTTATTCACGGAGTCACCTAGTGCAG”, the binding signal is reported as 12900 fluorescence intensity (a.u.). For “GCTAATAAGTGCTTACATTGTTTTGGATGATCACCAGCAACGGAGTCACCTAGTGCAG”, the binding signal was 8080 fluorescence intensity (a.u.). In the case of “TTACACTTTCTCCTCCATCATGCGCTCATGGCCATCCATTCGGAGTCACCTAGTGCAG”, the binding signal is reported as 8320 fluorescence intensity (a.u.). With “TAGATGATGCTGTTAACTTTTTCTCACATGTTTGACCATTCGGAGTCACCTAGTGCAG” the binding signal was 12700 fluorescence intensity (a.u.). In the case of “CCTCACCGATGGATTTTTTAGCCCGATCCTACCCCTCCTACGGAGTCACCTAGTGCAG”, the binding signal is reported as 10500 fluorescence intensity (a.u.). In the case of “GGAGGGTGCGACAGCCCAATGTATCACTTGCGTTTGTATCCGGAGTCACCTAGTGCAG”, the binding signal is reported as 8230 fluorescence intensity (a.u.). For “TGTGTGTATGCGTTTATAGGAGTAACTGTGTGTGCGTTTACGGAGTCACCTAGTGCAG”, the binding signal was 8150 fluorescence intensity (a.u.). In the case of “ACTCCTACAGTAGTGACTTGAGTAGCGCTTCTTTTTTCCACGGAGTCACCTAGTGCAG”, the binding signal is reported as 9440 fluorescence intensity (a.u.). “GTGAGGACGGCCTGCGGGTGCATGCGGGCGCAACAAGTAGCGGAGTCACCTAGTGCAG” was tested, and the binding signal was 17500 fluorescence intensity (a.u.). In the case of “AACAAACCAACCTAGGATACTACTGTCAATTTTCACAACCCGGAGTCACCTAGTGCAG”, the binding signal is reported as 9280 fluorescence intensity (a.u.). “AAATCATTTAGAAACACAACCTTTTCCACTGTTCAGGATTCGGAGTCACCTAGTGCAG” was tested, and the binding signal was 8030 fluorescence intensity (a.u.). In the case of “GAAAAGCCACTAATCTCCAACCTCGTCTACACTTCTCCAACGGAGTCACCTAGTGCAG”, the binding signal is reported as 8970 fluorescence intensity (a.u.). In the case of “CTATGAAGTTAAAAATACGCTCATCAGAAAGGATATATTTCGGAGTCACCTAGTGCAG”, the binding signal is reported as 57200 fluorescence intensity (a.u.). In the case of “AAACTCTCACTCGCTCACTCACACCTCACACGCTGCTGCTCGGAGTCACCTAGTGCAG”, the binding signal is reported as 8070 fluorescence intensity (a.u.). With “AACACTCACATCAAGTCATCAACCGACCTTGTCAAGTCAACGGAGTCACCTAGTGCAG” the binding signal was 10600 fluorescence intensity (a.u.). In the case of “ATGGCAACGACCCAGTTCTGTCCGAGTAGGACTCCTTCCACGGAGTCACCTAGTGCAG”, the binding signal is reported as 8310 fluorescence intensity (a.u.). With “TTCGGGGTGTTCGTCAAAAATGTGGGGAGGAGGCATGGATCGGAGTCACCTAGTGCAG” the binding signal was 13100 fluorescence intensity (a.u.). In the case of “AATCATCACATCATCACCGTCATCTTCTCTAGCATAGCAACGGAGTCACCTAGTGCAG”, the binding signal is reported as 8050 fluorescence intensity (a.u.). “CCTTCCCATGCTGCTGTGATGTGTCATACGCCGCCGCCACCGGAGTCACCTAGTGCAG” was tested, and the binding signal was 9920 fluorescence intensity (a.u.). For “TCCCAACCACACCCACCCACCCGCCCAATCCATCCACCAACGGAGTCACCTAGTGCAG”, the binding signal was 8860 fluorescence intensity (a.u.). With “TCCCTTCAAATATTGTTTTTCTTTTAACACTCAATCTCTCCGGAGTCACCTAGTGCAG” the binding signal was 8940 fluorescence intensity (a.u.). With “TAGAATTACATCTGATATACCGGTCTTACGCTCTTAGATTCGGAGTCACCTAGTGCAG” the binding signal was 8860 fluorescence intensity (a.u.). In the case of “GCCCAGCCCAGGCCCACCTTATGTTTTGTTGCATCTCTACCGGAGTCACCTAGTGCAG”, the binding signal is reported as 10700 fluorescence intensity (a.u.). “GAACCCACATCCCACCATGACGCGCAATTACCTCATTATCCGGAGTCACCTAGTGCAG” was tested, and the binding signal was 17000 fluorescence intensity (a.u.). “TCATCCGCACCAACACCATTAGTTATATTACCCACACATCCGGAGTCACCTAGTGCAG” was tested, and the binding signal was 8520 fluorescence intensity (a.u.). For “AATAGGGCATGAACCCCAGCCATTTCTCCTCATCCCACACCGGAGTCACCTAGTGCAG”, the binding signal was 63200 fluorescence intensity (a.u.). For “TCCACCCATCGTTCTCATGACCTGCCAACCCCATCCCAGCCGGAGTCACCTAGTGCAG”, the binding signal was 10000 fluorescence intensity (a.u.). “TGCCTAGATGAATACTGCATGTTTTTTTTTTGTTTGATTTCGGAGTCACCTAGTGCAG” was tested, and the binding signal was 9620 fluorescence intensity (a.u.). With “CACAGGGCATGAATTGATGAATAGGATGGCCATTTTTTTTCGGAGTCACCTAGTGCAG” the binding signal was 65000 fluorescence intensity (a.u.). With “TTTTTTACCATGGGTCTTGCATTGAATTTTTCTTTTTTTTCGGAGTCACCTAGTGCAG” the binding signal was 9890 fluorescence intensity (a.u.). “CTCTCTCCACCCTCAGCCGCCACACTCCCATCCATTCTCCCGGAGTCACCTAGTGCAG” was tested, and the binding signal was 9060 fluorescence intensity (a.u.). “TCCACCCATCCTCATCATTATCCTCTCTCTCCTCTCTCACCGGAGTCACCTAGTGCAG” was tested, and the binding signal was 9640 fluorescence intensity (a.u.).
